Experimental data: PubChem BioAssay (NCI)
This is part of a sample that, as a whole, favours compounds with a hit. Of some 83,000 tested, about 20% had one in any assay.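 Single-dose data. Exposure time 48 hours. Values below 10 considered active.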 A number with no mark means an inactive call. Activity calls are given as the source filed them.

System: NCI-H23 lung
Experiment: NCI-60 one-dose screen, 48 h (100 = growth as untreated, 0 = no growth, -100 = all killed)
Settings: 10 µM unless noted

| Compound | growth |
| --- | --- |
| COc1ccc(OC)c(N(CCN2C(=O)c3ccccc3C2=O)C(=O)CCl)c1 | 32.1% |
| O=C(NC1CCN(Cc2ccccc2)CC1)c1cc(C(=O)NC2CCN(Cc3ccccc3)CC2)cc(C(=O)NC2CCN(Cc3ccccc3)CC2)c1 | 77.2% |
| CCOC(=O)c1c(Cl)c2c(n1Cc1ccccc1)-c1oncc1CCC2 | 86.9% |
| O=C(/C=C/c1ccccn1)c1ccc(OCc2nnc(-c3ccc(Cl)cc3)o2)cc1 | 70% |
| CSc1nc2c(c(=O)n1C)N=C1c3ccccc3C(=O)C1C(c1ccccc1)N2 (stereo not drawn) | 85% |
| CC/C=C\C[C@H](O)C/C=C1/C(=O)C=C[C@@H]1C/C=C\CCCC(=O)OCCS(=O)(=O)c1ccccc1 | 59% |
| Cc1cc(Nc2ccc(OCc3ccccc3)cc2)nc2cc(O)ccc12 | 55% |
| CSc1nc2c(c(=O)[nH]1)N=C1c3ccccc3C(=O)C1C(c1ccc(F)cc1)N2 (stereo not drawn) | 83.7% |
| CCOc1ccccc1CN1CCc2nc3cc(C(C)(C)C)[nH]n3c(=O)c2C1 | 97% |
| O=C(NC(=S)Nc1cccc(NC(=S)NC(=O)c2ccccc2)c1)c1ccccc1 | 69.1% |
| CCOC(=O)c1c2c(n3cccc(Cl)c13)C(=O)c1ncccc1C2=O | 34.2% |
| O=C(NN1C(=O)CSC1c1ccc(Cl)cc1)c1[nH]c2ccc(F)cc2c1-c1ccccc1 (stereo not drawn) | 57.8% |
| COc1ccc(-n2c(C(O)c3ccccc3)nn(CN3CCOCC3)c2=S)cc1 (stereo not drawn) | 99.4% |
| CCCC(=O)CC(C)=O.CCCC(=O)CC(C)=O.[Cu] | 97.3% |
| COc1ccc(C2Nc3ncnc(N)c3N=C3c4ccccc4C(=O)C32)cc1 (stereo not drawn) | 101% |
| Nc1nc(N)c2c(n1)NC1(C=C(O)c3ccccc31)C1=C(N2)c2ccccc2C1=O (stereo not drawn) | 104% |
| CCOC(=O)c1cnc2ccc(Cl)cc2c1NCCCN(C)C | 22% |
| CCCCCCc1cc2cc(-c3nc4ccccc4[nH]3)c(=Nc3ccccc3C)oc2cc1O | 50.4% |
| OC(c1ccccc1)c1nnc(SCc2ccccc2)n1Cc1ccccc1 (stereo not drawn) | 98.2% |
| CC(=O)O[C@@H]1/C=C/C(=O)N[C@@H](C)CCC/C=C/[C@@H]2CCC[C@H]21 | 98.2% |

| Compound | growth |
| --- | --- |
| COc1ccc(C2Nc3nc(OC)n(C)c(=O)c3N=C3c4ccccc4C(=O)C32)cc1 (stereo not drawn) | 100% |
| CN1CCN(c2nc(Nc3ccc(O)cc3)nc3ccccc23)CC1 | 74.8% |
| COc1ccc(/C=C2\SC(=Nc3ccccc3)NC2=O)cc1 | 21.6% |
| CCOC(=O)c1cc2c(n1Cc1cc(OC)c(OC)c(OC)c1)-c1oncc1CCC2 | 21.5% |
| Cn1c2c(c(=O)[nH]c1=O)NC1=C(C(=O)c3ccccc31)C1(C=C(O)c3ccccc31)N2 (stereo not drawn) | 109% |
| FC(F)(F)c1cccc(Nc2nc(-c3ccccc3)nc3ncccc23)c1 | 89.9% |
| O=C(Nc1ccc(Cl)cc1)c1cc2ccccc2cc1OP(=O)(O)O | -0.361% (active) |
| COC(=O)/C(=C\c1c(-c2ccccc2)[nH]c2ccccc12)S(C)(=O)=O | 33.9% |
| Nc1ccc(C2c3ccccc3Oc3ccccc32)cc1 | 99.1% |
| N#CC(C#N)=Cc1c(-c2ccccc2)[nH]c2ccccc12 | 41% |
| CCCCc1ccc(NS(=O)(=O)c2cc3c4c(c2)CCN4C(=O)CC3)cc1 | 21.2% |
| O=C(CSc1ncccc1C(=O)O)Nc1ccc(Oc2ccccc2)cc1 | 104% |
| N#C/C(=C\c1c(-c2ccccc2)[nH]c2ccccc12)C(=O)c1ccccc1 | 47.9% |
| O=C1/C=C/[C@@H](O)[C@@H]2C[C@@H](O)C[C@H]2/C=C/CCCCO1 | 13% |
| CCCC(c1nnnn1C1CCCCC1)N1CCN(C(=O)c2ccco2)CC1 (stereo not drawn) | 71% |
| Nc1nc(Nc2cccc(F)c2)nc2ccccc12 | 38.7% |
| CC(C)(C)c1ccc(C2CC(=O)C3=C(C2)Nc2ccccc2N(C(=O)c2ccccc2Cl)C3c2ccc(F)cc2)cc1 (stereo not drawn) | 3.17% (active) |
| O=CCCCC(O)C=O (stereo not drawn) | 96.3% |
| CN(O)c1nc(N(C)O)nc(N2CCOCC2)n1 | 66% |

System: NCI-H322M lung
Experiment: as above
Settings: 10 µM unless noted

| Compound | growth |
| --- | --- |
| COc1ccc(OC)c(N(CCN2C(=O)c3ccccc3C2=O)C(=O)CCl)c1 | 97.7% |
| O=C(NC1CCN(Cc2ccccc2)CC1)c1cc(C(=O)NC2CCN(Cc3ccccc3)CC2)cc(C(=O)NC2CCN(Cc3ccccc3)CC2)c1 | 90.3% |
| CCOC(=O)c1c(Cl)c2c(n1Cc1ccccc1)-c1oncc1CCC2 | 94% |
| O=C(/C=C/c1ccccn1)c1ccc(OCc2nnc(-c3ccc(Cl)cc3)o2)cc1 | 52.7% |
| CSc1nc2c(c(=O)n1C)N=C1c3ccccc3C(=O)C1C(c1ccccc1)N2 (stereo not drawn) | 95.1% |
| CC/C=C\C[C@H](O)C/C=C1/C(=O)C=C[C@@H]1C/C=C\CCCC(=O)OCCS(=O)(=O)c1ccccc1 | 71.2% |
| Cc1cc(Nc2ccc(OCc3ccccc3)cc2)nc2cc(O)ccc12 | 76.2% |
| CSc1nc2c(c(=O)[nH]1)N=C1c3ccccc3C(=O)C1C(c1ccc(F)cc1)N2 (stereo not drawn) | 92.3% |
| CCOc1ccccc1CN1CCc2nc3cc(C(C)(C)C)[nH]n3c(=O)c2C1 | 101% |
| O=C(NC(=S)Nc1cccc(NC(=S)NC(=O)c2ccccc2)c1)c1ccccc1 | 89% |
| CCOC(=O)c1c2c(n3cccc(Cl)c13)C(=O)c1ncccc1C2=O | 26.5% |
| O=C(NN1C(=O)CSC1c1ccc(Cl)cc1)c1[nH]c2ccc(F)cc2c1-c1ccccc1 (stereo not drawn) | 82.1% |
| COc1ccc(-n2c(C(O)c3ccccc3)nn(CN3CCOCC3)c2=S)cc1 (stereo not drawn) | 104% |
| CCCC(=O)CC(C)=O.CCCC(=O)CC(C)=O.[Cu] | 99.5% |
| COc1ccc(C2Nc3ncnc(N)c3N=C3c4ccccc4C(=O)C32)cc1 (stereo not drawn) | 101% |
| Nc1nc(N)c2c(n1)NC1(C=C(O)c3ccccc31)C1=C(N2)c2ccccc2C1=O (stereo not drawn) | 123% |
| CCOC(=O)c1cnc2ccc(Cl)cc2c1NCCCN(C)C | 10.4% |
| CCCCCCc1cc2cc(-c3nc4ccccc4[nH]3)c(=Nc3ccccc3C)oc2cc1O | 62.8% |
| OC(c1ccccc1)c1nnc(SCc2ccccc2)n1Cc1ccccc1 (stereo not drawn) | 106% |
| CC(=O)O[C@@H]1/C=C/C(=O)N[C@@H](C)CCC/C=C/[C@@H]2CCC[C@H]21 | 93.2% |

| Compound | growth |
| --- | --- |
| COc1ccc(C2Nc3nc(OC)n(C)c(=O)c3N=C3c4ccccc4C(=O)C32)cc1 (stereo not drawn) | 106% |
| CN1CCN(c2nc(Nc3ccc(O)cc3)nc3ccccc23)CC1 | 68% |
| COc1ccc(/C=C2\SC(=Nc3ccccc3)NC2=O)cc1 | -53.9% (active) |
| CCOC(=O)c1cc2c(n1Cc1cc(OC)c(OC)c(OC)c1)-c1oncc1CCC2 | 50.7% |
| Cn1c2c(c(=O)[nH]c1=O)NC1=C(C(=O)c3ccccc31)C1(C=C(O)c3ccccc31)N2 (stereo not drawn) | 113% |
| FC(F)(F)c1cccc(Nc2nc(-c3ccccc3)nc3ncccc23)c1 | 87.8% |
| O=C(Nc1ccc(Cl)cc1)c1cc2ccccc2cc1OP(=O)(O)O | 22.7% |
| COC(=O)/C(=C\c1c(-c2ccccc2)[nH]c2ccccc12)S(C)(=O)=O | 63.8% |
| Nc1ccc(C2c3ccccc3Oc3ccccc32)cc1 | 99.8% |
| N#CC(C#N)=Cc1c(-c2ccccc2)[nH]c2ccccc12 | 61% |
| CCCCc1ccc(NS(=O)(=O)c2cc3c4c(c2)CCN4C(=O)CC3)cc1 | 32.7% |
| O=C(CSc1ncccc1C(=O)O)Nc1ccc(Oc2ccccc2)cc1 | 99% |
| N#C/C(=C\c1c(-c2ccccc2)[nH]c2ccccc12)C(=O)c1ccccc1 | 53.3% |
| O=C1/C=C/[C@@H](O)[C@@H]2C[C@@H](O)C[C@H]2/C=C/CCCCO1 | 33.2% |
| CCCC(c1nnnn1C1CCCCC1)N1CCN(C(=O)c2ccco2)CC1 (stereo not drawn) | 97.5% |
| Nc1nc(Nc2cccc(F)c2)nc2ccccc12 | 47.2% |
| CC(C)(C)c1ccc(C2CC(=O)C3=C(C2)Nc2ccccc2N(C(=O)c2ccccc2Cl)C3c2ccc(F)cc2)cc1 (stereo not drawn) | -9.78% (active) |
| O=CCCCC(O)C=O (stereo not drawn) | 109% |
| CN(O)c1nc(N(C)O)nc(N2CCOCC2)n1 | 35.1% |
